High-throughput results as filed in PubChem.
Only some compounds are listed: those with a hit (about 7.9% of all), similar ones and a draw of the others.
Her2 expr inh: inhibitors of Her2 protein expression, primary screen, SKBR-3 cells, AlphaScreen, 66K library; SKBR-3 HER2 protein level, 18-24 h; active compounds read low; HER2 level % of control, % at 10 µM; 65,000 tested, 0.69% active; AID 645, 2007;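 active = HER2 level under 5% of the carrier-only control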;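 also: 100% = DMSO carrier and 0% = 500 nM PU-H71 HSP90 inhibitor; lower value means stronger loss of Her2 protein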
M1 ag: M1 muscarinic receptor agonists, primary screen, CHO-M1 cells, Fluo-4 calcium, agonist mode; Muscarinic acetylcholine receptor M1; Fluo-4 calcium fluorescence; active compounds read high; B-score at 10 µM; 64,000 tested, 3% active;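 active = fluorescence rise, raw or as B-score row- and column-corrected plate score, outside the 99.7% band of its plate's samples, either direction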
PLAP activator: PLAP enzyme activators, biochemical, luminescence, HTS | activation fold at 20 µM | 96,000 tested, 1.2% active | AID 696, 2007 | purified PLAP enzyme, luminescent substrate read-out; active compounds read high; in the data active = activation fold above about 2
Cav32 inh: Cav3.2 calcium influx blockers – cell-based, Fluo-4 calcium fluorescence, FDSS, MLSMR library, primary screen. Voltage-dependent T-type calcium channel subunit alpha-1H (Homo sapiens), O95180. Cav3.2-expressing cells; active compounds read low. B-score at 10 µM. 100,000 tested, 4% active. AID 449739, 2010;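 active = single-dose well whose peak fluorescence ratio is a statistical outlier from its plate by either plate-standardised score or position-corrected B-score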
Target sequence (O95180 whole entry, looked up): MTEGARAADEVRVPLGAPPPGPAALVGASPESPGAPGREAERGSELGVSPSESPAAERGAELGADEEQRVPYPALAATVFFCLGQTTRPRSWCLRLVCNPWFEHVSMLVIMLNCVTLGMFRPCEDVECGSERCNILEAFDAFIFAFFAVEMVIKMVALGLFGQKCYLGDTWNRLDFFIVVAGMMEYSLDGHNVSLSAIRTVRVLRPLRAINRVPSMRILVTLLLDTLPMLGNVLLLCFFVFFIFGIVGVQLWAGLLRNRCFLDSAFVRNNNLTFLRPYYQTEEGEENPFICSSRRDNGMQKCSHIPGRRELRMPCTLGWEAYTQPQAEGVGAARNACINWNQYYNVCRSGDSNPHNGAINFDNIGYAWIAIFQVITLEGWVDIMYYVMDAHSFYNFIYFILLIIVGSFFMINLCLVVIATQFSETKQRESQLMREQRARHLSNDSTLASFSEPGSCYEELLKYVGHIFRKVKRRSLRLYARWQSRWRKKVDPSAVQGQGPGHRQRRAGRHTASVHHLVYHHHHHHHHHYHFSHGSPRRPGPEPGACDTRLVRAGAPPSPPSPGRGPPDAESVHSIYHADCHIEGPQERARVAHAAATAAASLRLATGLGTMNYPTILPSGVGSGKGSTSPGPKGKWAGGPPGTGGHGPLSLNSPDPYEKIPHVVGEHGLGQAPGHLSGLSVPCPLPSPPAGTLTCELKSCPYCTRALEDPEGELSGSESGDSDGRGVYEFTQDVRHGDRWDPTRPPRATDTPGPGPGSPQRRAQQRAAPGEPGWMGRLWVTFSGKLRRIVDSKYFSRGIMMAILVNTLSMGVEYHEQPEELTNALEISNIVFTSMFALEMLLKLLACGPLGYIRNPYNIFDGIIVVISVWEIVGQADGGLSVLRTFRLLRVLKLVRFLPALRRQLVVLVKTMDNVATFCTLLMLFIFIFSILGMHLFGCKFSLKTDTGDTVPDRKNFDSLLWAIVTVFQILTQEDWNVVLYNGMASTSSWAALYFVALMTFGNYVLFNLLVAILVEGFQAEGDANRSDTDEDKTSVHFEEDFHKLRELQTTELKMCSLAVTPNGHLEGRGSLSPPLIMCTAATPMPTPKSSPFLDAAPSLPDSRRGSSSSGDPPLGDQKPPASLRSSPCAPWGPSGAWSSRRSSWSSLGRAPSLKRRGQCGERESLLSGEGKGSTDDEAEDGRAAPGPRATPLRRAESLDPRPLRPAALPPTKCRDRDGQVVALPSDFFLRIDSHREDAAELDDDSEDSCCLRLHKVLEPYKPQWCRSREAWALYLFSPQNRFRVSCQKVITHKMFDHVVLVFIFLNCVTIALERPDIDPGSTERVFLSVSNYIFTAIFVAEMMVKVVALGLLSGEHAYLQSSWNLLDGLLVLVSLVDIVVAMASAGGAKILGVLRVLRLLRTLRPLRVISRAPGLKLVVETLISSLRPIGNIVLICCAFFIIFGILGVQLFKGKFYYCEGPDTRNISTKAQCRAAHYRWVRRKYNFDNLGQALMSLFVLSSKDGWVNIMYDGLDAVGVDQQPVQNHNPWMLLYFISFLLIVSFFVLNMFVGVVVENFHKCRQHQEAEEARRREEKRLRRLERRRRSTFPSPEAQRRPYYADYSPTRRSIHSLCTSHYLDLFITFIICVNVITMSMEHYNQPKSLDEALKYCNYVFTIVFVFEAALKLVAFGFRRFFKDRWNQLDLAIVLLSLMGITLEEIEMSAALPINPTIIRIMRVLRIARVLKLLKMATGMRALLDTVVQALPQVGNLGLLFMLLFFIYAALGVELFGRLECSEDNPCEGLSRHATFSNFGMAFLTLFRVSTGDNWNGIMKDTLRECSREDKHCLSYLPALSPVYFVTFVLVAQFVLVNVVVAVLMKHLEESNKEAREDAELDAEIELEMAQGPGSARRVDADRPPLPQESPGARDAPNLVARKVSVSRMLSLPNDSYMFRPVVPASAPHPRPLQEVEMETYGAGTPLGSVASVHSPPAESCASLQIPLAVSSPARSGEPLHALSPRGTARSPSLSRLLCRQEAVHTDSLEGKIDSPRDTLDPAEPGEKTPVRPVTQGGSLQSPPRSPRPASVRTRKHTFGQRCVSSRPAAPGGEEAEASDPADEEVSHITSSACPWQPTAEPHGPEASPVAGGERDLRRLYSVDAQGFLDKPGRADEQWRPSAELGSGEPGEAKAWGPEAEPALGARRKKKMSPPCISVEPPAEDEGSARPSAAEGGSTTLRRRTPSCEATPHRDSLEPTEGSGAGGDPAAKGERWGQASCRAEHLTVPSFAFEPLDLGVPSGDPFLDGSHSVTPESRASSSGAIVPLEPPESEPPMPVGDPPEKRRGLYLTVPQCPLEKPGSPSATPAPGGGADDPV
M1 antagonist: antagonists of rat M1 muscarinic receptor; Muscarinic acetylcholine receptor M1 (Rattus norvegicus), P08482; CHO-M1 cells, Fluo-4 calcium, ACh EC80 antagonist mode; active compounds read low; B-score at 10 µM; 64,000 tested, 3.4% active;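 active = calcium fluorescence response, raw or row-and-column corrected B-score, differing from the plate sample mean either way at a set confidence level, mostly lower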
Numbers without * were called inactive.

For COc1cccc(OCc2nnc(SCC(=O)NCc3ccco3)n2CCc2ccccc2)c1 the results were Her2 expr inh 93, M1 ag 0.21, PLAP activator 1.4, Cav32 inh -7.6* and M1 antagonist -0.35.
Screening CCOC(=O)C1CCN(C(=O)c2oc3ccc(S(=O)(=O)N4CC(C)CC(C)C4)cc3c2C)CC1 (stereo not given) returned Her2 expr inh 240, M1 ag 0.68, PLAP activator 1.5, Cav32 inh -5.9* and M1 antagonist -1.3.
For COc1ccc(OCC(O)CNc2ccc(Br)cc2)cc1 (stereo not given) the results were Her2 expr inh 84, M1 ag 0.054, PLAP activator 1, Cav32 inh -4.2* and M1 antagonist -0.029.
Screening Cc1ccc(-c2nnn(CC(=O)NC3CCN(Cc4ccccc4)CC3)n2)cc1 returned Cav32 inh -4.8.
For CC(=O)c1cccc(NC(=O)C2CCCN2S(=O)(=O)c2cccc3cccnc23)c1 (stereo not given) the results were Her2 expr inh 96, M1 ag -0.4, PLAP activator 0.9, Cav32 inh 0.61 and M1 antagonist 0.087.
Screening O=C(CN1CCN(c2ccccc2)CC1)Nc1cccc(C(F)(F)F)c1 returned Her2 expr inh 92, M1 ag -0.02, PLAP activator 0.9, Cav32 inh 1 and M1 antagonist 0.38.
`COc1ccc(CNc2nc3ccccc3n2Cc2ccccc2)cc1OC` gave PLAP activator 1.4 and Cav32 inh -5.4*.
Screening O=C(O)CN1C(=O)CC(Cc2ccc(Cl)cc2)C1=O (stereo not given) returned Her2 expr inh -20*, M1 ag -0.53, PLAP activator 0.9, Cav32 inh 0.76 and M1 antagonist 0.18.
Cc1cc(C)n(C(C[N+](=O)[O-])c2ccc(Cl)cc2)n1 (stereo not given) was read as PLAP activator 1.5 and Cav32 inh -0.29.
Screening CN(c1cccc(NC(=O)CN(c2ccc(C34CC5CC(CC(C5)C3)C4)cc2)S(C)(=O)=O)c1)S(C)(=O)=O returned PLAP activator 1.1 and Cav32 inh -2.4.
For COc1ccc(-c2csc(NC(=O)c3cccc(S(=O)(=O)N4CCN(C)CC4)c3)n2)cc1 the results were PLAP activator 1 and Cav32 inh 0.43.
O=C(O)c1ccc(NC(=S)NC(NC(=O)c2ccco2)C(Cl)(Cl)Cl)cc1 (stereo not given) was read as PLAP activator 1.1 and Cav32 inh -4*.
`CN1CCN(CCC(=O)Nc2cccc(F)c2)CC1` gave Her2 expr inh 83, M1 ag -0.09, PLAP activator 0.9, Cav32 inh -5* and M1 antagonist 1.1.
COC(=O)c1ccccc1NC(=O)CSc1n[nH]c(CC(C)C)n1 was read as Her2 expr inh 90, M1 ag -0.31, PLAP activator 2.4*, Cav32 inh -0.079 and M1 antagonist 0.43.
`c1ccc(C2=Nn3c(nnc3-c3ccncc3)SC2)cc1` gave Her2 expr inh 59, M1 ag 0.77, PLAP activator 0.9, Cav32 inh 0.79 and M1 antagonist 0.96.
CC(=O)NNc1cc(N2CCOCC2)nc(N2CCOCC2)n1 was read as Cav32 inh 0.4.
Cc1ccc2ccc(C3C(=O)c4ccccc4C3=O)nc2c1 was read as Cav32 inh -1.9.
COc1ccc(-c2n[nH]c(C(F)(F)F)c2-c2cc3ccccc3o2)c(O)c1 was read as Her2 expr inh 69, M1 ag -0.15, PLAP activator 2*, Cav32 inh -0.91 and M1 antagonist 0.13.
CCCCC(C(=O)NC1CCCC1)N(Cc1ccco1)C(=O)Cn1nnc(-c2ccc(F)cc2)n1 (stereo not given) was read as PLAP activator 2.2* and Cav32 inh -2.9.
CCC(=O)Nc1c(C#N)c2nc3ccccc3nc2n1-c1ccc(C)cc1 was read as Her2 expr inh 44, M1 ag 4.3* and M1 antagonist 0.42.
`Cc1cc(C)cc(NC(=O)c2ccc(CSc3nnc(C)s3)cc2)c1` gave PLAP activator 0.7 and Cav32 inh -11*.
`CCOc1ccc(N(CC(=O)NCC2CCCO2)S(=O)(=O)c2ccc(SC)cc2)cc1` (stereo not given) gave PLAP activator 1.8 and Cav32 inh 0.075.
`CC1CN(C(=O)Nc2ccc3snnc3c2)c2ccccc21` (stereo not given) gave Her2 expr inh 96, M1 ag 1.7, PLAP activator 0.9, Cav32 inh -1.9 and M1 antagonist 0.12.
Cc1cc2c(cc1C)NC(c1c(C)n(C)n(-c3ccccc3)c1=O)C1=C(CC(C)(C)CC1=O)N2 (stereo not given) was read as Her2 expr inh 107, M1 ag 47*, PLAP activator 1.3, Cav32 inh -0.91 and M1 antagonist -0.38.
`Cc1ccc(OCC(=O)N2CC3(C)CC2CC(C)(C)C3)cc1` (stereo not given) gave Cav32 inh -1.6.
`CCc1nc(C)ccc1OCC(=O)NCCCN(C)C` gave Her2 expr inh -28*, M1 ag 0.16, PLAP activator 1.1, Cav32 inh 0.46 and M1 antagonist 0.003.
For CCOC(=O)c1ccccc1-n1c(C)cc(C2N=C(N)Nc3nc4ccccc4n32)c1C (stereo not given) the results were PLAP activator 2.5* and Cav32 inh -2.2.
`COc1ccc(-c2cc(C(=O)Nc3c(C)nn(Cc4ccc(Cl)cc4)c3C)no2)cc1` gave Her2 expr inh 68, M1 ag 0.062, PLAP activator 0.8, Cav32 inh -4.6* and M1 antagonist 0.068.
Screening O=C(Nc1nc2c(Cl)cccc2s1)c1ccc(Br)o1 returned Her2 expr inh 72, M1 ag -0.073, PLAP activator 1.2, Cav32 inh -0.31 and M1 antagonist 0.23.
`Cc1onc(-c2ccccc2)c1C(=O)Nc1cc(C(F)(F)F)ccc1N1CCOCC1` gave Her2 expr inh 68, M1 ag 0.16, PLAP activator 1.6, Cav32 inh -5.9* and M1 antagonist 0.45.
`FC(F)(F)c1nc(N2CCCC2)ncc1-c1nnnn1-c1ccc(Cl)cc1` gave PLAP activator 1.4 and Cav32 inh -4.8*.
`CC1C/C(=C/c2cccn2C)C(=O)/C(=C/c2cccn2C)C1` (stereo not given) gave PLAP activator 1.4 and Cav32 inh -14*.
`COc1ccc(NC(=O)C(C/C=C(/C)Cl)C(C)=O)cc1` (stereo not given) gave Cav32 inh -0.3.
For CC(C)(C)OC(=O)NCCCC1=CC2=CC(=O)C(C)(OC(=O)C3CCCC3)C(=O)C2=CO1 (stereo not given) the results were Cav32 inh -0.11.
For CCc1ccc2nc(NC(=O)c3ccc4c(=O)[nH]c(CN5CCOCC5)nc4c3)sc2c1 the results were Her2 expr inh 139, M1 ag 0.18, PLAP activator 2.3*, Cav32 inh -0.12 and M1 antagonist 0.17.
CCOc1nc(Nc2ccc(OC)c(Cl)c2)nc(N2CCN(c3ccc(OC)cc3)CC2)n1 was read as PLAP activator 1.4 and Cav32 inh -0.92.
`COCc1c(C(=O)N2CCN(c3ccc(C(F)(F)F)cn3)CC2)oc2ccccc12` gave PLAP activator 1.8 and Cav32 inh -4.7*.
O=C(NC1CC1)c1cccc(Nc2ccc(-c3ccc4c(c3)OCCO4)nn2)c1 was read as Her2 expr inh 62, M1 ag 3.8*, PLAP activator 0.8, Cav32 inh -0.67 and M1 antagonist -2.7.
